# Experimental data: PubChem BioAssay (NCI)
# The panel holds about 83,000 compounds, 20% with a hit somewhere; the sample as a whole holds those more often.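 Compound tested at a single concentration for 48 hours in 96-well plates; a percent growth value below 10 was scored as active.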 Unmarked numbers belong to inactive results. Activity calls are given as the source filed them.
# Test system: SK-MEL-2 melanoma
# Test: NCI-60 one-dose screen, 48 h (100 = growth as untreated, 0 = no growth, -100 = all killed)
# Settings: 10 µM unless noted
# Method: Growth inhibition of the SK-MEL-2 human tumor cell line is measured as a screen for anti-cancer activity. Cells are grown in 96 well plates and exposed to the test compound for 48 hours. Compounds are tested at a single concentration, which is 10^-5 M for most compounds. The reported endpoint is percent growth (GI% or GIPRCNT), where numbers from 0 - 100% represent growth inhibition, and numbers from -100% - 0 represent cell death. For example, a value of 40 represents 60% growth inhibition. A value of 0 means no net growth occurred over the course of the experiment. A value of -40 indicates 40% of cells at the beginning of the experiment died by the end of the experiment. A value of -100 means all cells are dead at the end of the experiment.
# NCI-60 Human Tumor Cell Lines Screen was performed using the standard one-dose NCI protocol, which is described in more detail at https://dtp.cancer.gov/discovery_development/nci-60/default.htm.
# Compounds with GIPRCNT values below 10 were considered active. Activity score was based on GIPRCNT using the following formula: […]
# Score is 0 for GIPRCNT values of 100 or above, 50 for GIPRCNT values of 0, and 100 for GIPRCNT values of -100.
row,Compound,growth
1,CC(Nc1ncnc2ccc(-c3cnc4cnccn34)cc12)c1ccccc1 (stereo not given),64%
2,N#Cc1c(-c2cccs2)cc(-c2cnccn2)nc1SCC(=O)N/N=C/c1ccc(Cl)cc1,121%
3,O=C1Nc2ccccc2/C1=N\c1nnc(-c2ccccc2)o1,96.4%
4,Cn1cc(-c2nnc(N)nc2-c2c[nH]c3ccc(F)cc23)c2cc(Br)ccc21,11.8%
5,Cn1cc(-c2nn3cc(-c4ccncc4)nc3s2)c2cc(F)ccc21,99.8%
6,CCCCSC1=C(Cl)CN(c2ccccc2)C1=O,121%
7,O=C1/C(=C/c2cc(F)cc(F)c2)Cc2cc3c(cc21)OCO3,44.3%
8,CC1=C(C)C(=O)C(Nc2cccc(C(F)(F)F)c2)=C(Br)C1=O,104%
9,Cc1cccc(N2CCN(C3=C(Cl)C(=O)c4ncccc4C3=O)CC2)c1,99.9%
10,CNC(=O)Nc1ccc(Nc2cc(-c3ccc(-n4cccn4)cc3)[nH]n2)c(C)c1,122%
11,O=C(COc1ccc(/C=C2\C(=O)Nc3ccc(Cl)cc32)cc1)Nc1ccc(Cl)cc1,88.6%
12,C/C(=C(\c1ccc(O)cc1)c1ccc(OCCN2CCCCCC2)cc1)c1ccc(Cl)cc1,-92.3% (active)
13,O=S(=O)(NCCCNc1nccc(-c2[nH]c(-c3ccccc3)nc2-c2ccc(F)c(O)c2)n1)c1ccc(C(F)(F)F)cc1,18.8%
14,Clc1ccc2c(N/N=C/c3c[nH]c4ccccc34)ccnc2c1,-82.2% (active)
15,O=C(/C=C/c1csc(Br)n1)NO,37.6%
16,CCC1=Cc2c(OC)cccc2OC12C=Cc1c(OC)cccc1O2 (stereo not given),65.8%
17,CS(=O)(=O)c1nccc(-c2c(-c3cccc(OCc4ccc(Cl)c(C(F)(F)F)c4)c3)nc3sccn23)n1,107%
18,COc1ccc(C2CC(c3cccc(OCCCCOc4cccc(C5=NN(C(C)=O)C(c6ccc(OC)cc6)C5)c4)c3)=NN2C(C)=O)cc1 (stereo not given),59.7%
19,COc1cccc2c1[C@H](OC)[C@]13O[C@@]1(C2=O)[C@H](O)[C@H](C)[C@@](O)(C(=O)[C@@H]1O[C@H]1C)[C@@H]3O,-55.7% (active)
20,CNC(=O)c1cc(N2CCc3cc(NC(=O)Nc4ccc(N5CCOCC5)c(C(F)(F)F)c4)ccc32)ccn1,45.6%

row,Compound,growth
1,CS(=O)(=O)c1ccc(/C(=N/N=C(N)N)c2ccc(F)cc2)cc1,97.2%
2,O=c1nc(Nc2ccc([N+](=O)[O-])cc2O)sc2ccccc12,39.4%
3,N#Cc1c(-c2ccc(Br)cc2)cc(-c2c[nH]c3ccccc23)nc1N,39.6%
4,CN1CCN(Cc2ccc(NC(=O)c3cncc(C#Cc4cnc5ccc(N)nn45)c3)cc2C(F)(F)F)CC1,-27.9% (active)
5,O=c1oc2ccc(-c3ccc(F)cc3F)cc2c(=O)n1-c1ccc(Br)cc1F,41%
6,NS(=O)(=O)c1cccc(Nc2nc(SCC(=O)c3ccc(Cl)cc3)nc3c2CCC3)c1,98%
7,C/C(=C(/C)C1CC1CCNC1CCC(NC(=O)OC(C)(C)C)CC1)c1ccccc1 (stereo not given),95.9%
8,O=C(CCCCCCNC(=O)C(O)(O)C(F)(F)F)Nc1ncc(-c2ccccc2)s1,-23.3% (active)
9,O=C(CSc1nc2ccccc2c(=O)n1-c1ccccc1)Nc1ccc(S(=O)(=O)Nc2nccs2)cc1,89.9%
10,C#Cc1nc(C(=O)NCCCCCCC(=O)NO)cs1,8.08% (active)
11,CC1=C(SCC(=O)OCCCCCC(C)C)C(=O)c2ccccc2C1=O,99.1%
12,Cn1c(SCC(=O)c2ccco2)nc2ccccc2c1=O,106%
13,Cc1ccc2c(n1)C(=O)C(Cl)=C(Nc1cccc(C(=O)OC(C)(C)C)c1)C2=O,115%
14,CCN(CC)c1ccc(/C=N/NC(=O)c2ccc(S(N)(=O)=O)cc2)cc1,38.7%
15,C#C[C@]1(O)CC[C@H]2[C@@H]3CC=C4c5sc(Nc6cc(C)cc(C)c6)nc5CC[C@]4(C)[C@H]3CC[C@@]21C,14%
16,CN(C)CCCOc1ccc(C(=C(c2ccccc2)C2CCCC2)c2ccc(OCCCN(C)C)cc2)cc1,-94.3% (active)
17,CCCCCN1C(=O)/C(=c2\sc3n(c2=O)C2C(NN=3)N(CC)C(=O)N2CC)c2cccc(C)c21 (stereo not given),97.1%
18,Brc1cc(-c2cc(-c3ccc4c(c3)OCCO4)[nH]n2)cs1,62.7%
19,CC(C)(C)c1cc(NC(=O)Nc2ccc(-c3cn4c5c(sc4n3)CCc3c[nH]cc3-5)cc2)no1,-11.7% (active)
20,CCNC(=O)Oc1ccc(/C(=C(/C)c2ccc(OC)cc2)c2ccc(OCCN3CCCCCC3)cc2)cc1,83.4%
